# Inconclusive results are not listed. Active and inactive are the calls of the source. Unless noted, the call rests on the fitted dose curve; in most records, active means well fitted curve in either direction with a large enough effect (not every such curve was filed as active); inconclusive means small, poorly fitted or top-dose-only effect, or another doubt; inactive means flat fitted curve, though single readings scatter.
# What was measured:
# [1] = AP1 Signaling Pathway (AID 357); further: on the % scale 0 is the no-effect control and ±100 the full control effect
# How it was run: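 Titration-series screen for positive or negative modulators of EC50 EGF-induced signaling in ME-180 cells carrying an AP-1-driven beta-lactamase reporter. After 5 hours at 37 degrees Celsius, CCF4 460nm/530nm emission ratio gave %Activity; AC50 values derived.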
# [2] = NFAT Signaling Pathway (AID 444); details: Jurkat NFAT-bla M1, carbachol, beta-lactamase ratio, 5 h; at 17.2 µM (top of the series);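 further: carbachol stimulus at about its EC50 of 1 µM final; on the % scale 0 is the no-effect control and ±100 the full control effect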
# How it was run: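 Jurkat cells carrying an NFAT-driven β-lactamase reporter and co-transfected muscarinic M1 receptor were treated with compound plus carbachol (1 uM final, an EC50 level) for 5 h at 37 °C. CCF4 loading followed for 1 h at RT; 460/530 nm ratio gave %activity.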
# [3] = Stat Signaling Pathway (AID 446);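 further: ME-180 cervical cancer cells given 40 pM IL-6 alongside compound; SIE-controlled beta-lactamase reporter measured as 460/530 nm FRET emission ratio; on the % scale 0 is the no-effect control and ±100 the full control effect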
# How it was run: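 Overnight-plated ME-180 cells bearing a STAT Inducible Element beta-lactamase reporter; 5 h co-exposure to compound and 40 pM IL-6; values normalized to 300 pM IL-6 and 125 nM JAK inhibitor controls.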
# [4] = target: Glucocorticoid receptor (Homo sapiens) (UniProt P04150); experiment: GR-GFP Redistribution (AID 450;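 active means compounds whose dose series gives a full or clear partial fitted curve of increased nuclear translocation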; further: potency means the concentration at half of the fitted maximal effect); details: U2OS GR-GFP nuclear translocation, laser cytometry, 2 h
# Sequence of Glucocorticoid receptor (Homo sapiens) (P04150 whole entry, looked up, the tested form may be a part): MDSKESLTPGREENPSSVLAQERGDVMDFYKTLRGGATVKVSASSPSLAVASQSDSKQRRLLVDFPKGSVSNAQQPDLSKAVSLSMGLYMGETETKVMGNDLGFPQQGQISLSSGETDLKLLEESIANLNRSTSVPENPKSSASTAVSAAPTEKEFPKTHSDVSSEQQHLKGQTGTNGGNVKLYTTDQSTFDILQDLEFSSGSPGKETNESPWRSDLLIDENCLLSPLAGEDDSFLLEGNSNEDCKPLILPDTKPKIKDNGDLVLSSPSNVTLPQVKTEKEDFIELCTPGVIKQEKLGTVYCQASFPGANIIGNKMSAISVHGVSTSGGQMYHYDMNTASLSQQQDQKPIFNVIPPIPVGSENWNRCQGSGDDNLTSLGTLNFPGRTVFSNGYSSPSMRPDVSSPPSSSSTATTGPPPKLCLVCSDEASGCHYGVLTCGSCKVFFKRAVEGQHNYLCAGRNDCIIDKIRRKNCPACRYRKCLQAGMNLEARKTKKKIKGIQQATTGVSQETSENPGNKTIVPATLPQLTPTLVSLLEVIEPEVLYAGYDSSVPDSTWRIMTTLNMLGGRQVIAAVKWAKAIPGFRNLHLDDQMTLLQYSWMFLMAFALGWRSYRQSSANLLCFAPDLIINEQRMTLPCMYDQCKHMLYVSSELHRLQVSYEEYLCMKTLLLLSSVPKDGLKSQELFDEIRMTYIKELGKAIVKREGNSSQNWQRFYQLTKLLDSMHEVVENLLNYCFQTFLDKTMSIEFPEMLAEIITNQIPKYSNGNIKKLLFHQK
# [5] = target: Glucocorticoid receptor (Homo sapiens) (UniProt P04150); experiment: GR-EFC Redistribution (AID 451; calls by dose curve; further: potency means the concentration at half of the fitted maximal effect); details: CHO-K1 GR-EFC translocation, beta-gal luminescence, 2 h
# How it was run: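 CHO-K1 cells stably expressing nuclear-localized β-gal enzyme acceptor and GR fused C-terminally to the enzyme donor fragment; ligand-driven nuclear translocation restores β-gal by complementation. Compounds titrated up to 46 uM final, 2 h at 37 °C; luminescence read.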
# [6] = target: Mitogen-activated protein kinase 10 (Mus musculus) (UniProt Q61831); experiment: JNK3 AlphaScreen Assay (AID 530);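 further: kinase came from lysate of stimulated human HepG2 cells; signal reports phosphorylation of biotinylated GST-cJun 1-79 at Ser73 with 10 µM ATP; on the % scale 0 is the no-effect control and ±100 the full control effect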
# How it was run: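 Biotinylated GST-cJun(1-79) served as substrate for JNK3 in HepG2 lysates stimulated with IL-1beta and TNF-alpha. ATP was 10 uM final, pH 7.6. Ser73 phosphorylation was quantified by AlphaScreen (680 nm excitation).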
# [7] = target: 3',5'-cyclic-AMP phosphodiesterase 4B (Homo sapiens) (UniProt Q07343); experiment: qHTS Assay for Inhibitors of PDE-IV (AID 607; active means well fitted activation curve with a large enough effect in the main read-out, with a control signal flat, not every such curve was filed as active; further: % of control where 0% means no effect)
# Sequence of 3',5'-cyclic-AMP phosphodiesterase 4B (Homo sapiens) (Q07343 whole entry, looked up): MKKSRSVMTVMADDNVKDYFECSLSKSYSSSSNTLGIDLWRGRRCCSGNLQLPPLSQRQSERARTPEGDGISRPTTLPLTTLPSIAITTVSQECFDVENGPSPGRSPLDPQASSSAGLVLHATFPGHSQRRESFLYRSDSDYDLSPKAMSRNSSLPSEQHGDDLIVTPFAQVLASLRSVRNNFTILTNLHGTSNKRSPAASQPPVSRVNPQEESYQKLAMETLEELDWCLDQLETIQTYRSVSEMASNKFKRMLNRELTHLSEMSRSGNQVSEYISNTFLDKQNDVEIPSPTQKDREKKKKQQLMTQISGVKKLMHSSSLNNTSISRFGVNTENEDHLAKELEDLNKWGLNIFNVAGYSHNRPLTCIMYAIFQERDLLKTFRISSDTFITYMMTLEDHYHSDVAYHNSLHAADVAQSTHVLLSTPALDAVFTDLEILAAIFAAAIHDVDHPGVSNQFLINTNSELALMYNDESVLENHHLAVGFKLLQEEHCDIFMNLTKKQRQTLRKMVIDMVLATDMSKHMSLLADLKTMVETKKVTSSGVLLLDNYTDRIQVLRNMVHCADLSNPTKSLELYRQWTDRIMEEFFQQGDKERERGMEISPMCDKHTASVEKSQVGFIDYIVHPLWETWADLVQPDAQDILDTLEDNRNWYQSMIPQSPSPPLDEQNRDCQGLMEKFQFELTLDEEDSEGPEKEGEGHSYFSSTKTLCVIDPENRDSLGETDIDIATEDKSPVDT
# How it was run: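 Live HEK293 cells with a modified cyclic nucleotide-gated (CNG) channel report intracellular cAMP via membrane-potential dye fluorescence (ex 535/em 590 nm). Endogenous PDE-IV was targeted. Compounds were tested at up to 22.9 uM final; RO 20-1724 100 uM served as control.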
# [8] = qHTS Assay for Lipid Storage Modulators (AID 1519; calls by dose curve); details: Drosophila S3 cells, BODIPY lipid droplet/cell ratio, laser cytometry, cells loaded with oleic acid; for activity change, negative = inhibition: at 25.7 µM (top of the series)
# How it was run: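 Cells seeded at 5,000 per well were treated with compounds over a concentration series and loaded with oleic acid (400 uM, as added). Lipid droplet fluorescence (488 nm excitation, 500-530 nm channel) was read by laser-scanning cytometry and normalized to 20 uM Triacsin C.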
# [9] = target: Ubiquitin carboxyl-terminal hydrolase 1 (Homo sapiens) (UniProt O94782); experiment: Inhibitors of USP1/UAF1: Pilot qHTS (AID 504865; active means well fitted curve in the direction sought with a large enough effect; an effect the other way counts as inactive or inconclusive; further: nearly all actives have a fitted effect of over 35% in size; further: potency means the concentration at half of the fitted maximal effect)
# Sequence of Ubiquitin carboxyl-terminal hydrolase 1 (Homo sapiens) (O94782 whole entry, looked up): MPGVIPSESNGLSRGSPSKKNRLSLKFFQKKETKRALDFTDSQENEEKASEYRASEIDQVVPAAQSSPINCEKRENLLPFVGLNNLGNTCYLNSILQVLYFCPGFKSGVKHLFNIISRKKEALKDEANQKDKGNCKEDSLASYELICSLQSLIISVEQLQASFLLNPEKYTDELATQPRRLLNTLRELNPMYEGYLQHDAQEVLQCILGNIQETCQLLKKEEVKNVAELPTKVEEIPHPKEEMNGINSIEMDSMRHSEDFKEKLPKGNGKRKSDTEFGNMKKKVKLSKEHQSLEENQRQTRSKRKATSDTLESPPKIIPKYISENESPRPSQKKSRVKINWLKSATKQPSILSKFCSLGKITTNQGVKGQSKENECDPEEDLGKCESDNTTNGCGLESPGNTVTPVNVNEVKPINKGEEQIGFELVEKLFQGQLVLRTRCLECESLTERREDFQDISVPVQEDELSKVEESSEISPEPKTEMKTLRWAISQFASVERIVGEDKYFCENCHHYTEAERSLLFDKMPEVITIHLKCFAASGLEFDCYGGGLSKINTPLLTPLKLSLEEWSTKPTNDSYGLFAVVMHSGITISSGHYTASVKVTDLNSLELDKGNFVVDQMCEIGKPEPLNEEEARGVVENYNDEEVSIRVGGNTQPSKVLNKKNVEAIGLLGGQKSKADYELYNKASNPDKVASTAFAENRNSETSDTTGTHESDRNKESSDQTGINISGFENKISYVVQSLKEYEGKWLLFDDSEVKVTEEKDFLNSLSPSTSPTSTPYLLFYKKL
# How it was run: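 Kinetic fluorescence assay: 1nM USP1/UAF1, 15 min compound preincubation, then 150nM Ub-Rho; 480/540 nm.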
# [10] = target: Cytochrome P450 1A2 (Homo sapiens) (UniProt P05177); experiment: p450-cyp1a2 (AID 410; calls by dose curve;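 further: -100% = full effect of reference inhibitor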)
# Sequence of Cytochrome P450 1A2 (Homo sapiens) (P05177 whole entry, looked up): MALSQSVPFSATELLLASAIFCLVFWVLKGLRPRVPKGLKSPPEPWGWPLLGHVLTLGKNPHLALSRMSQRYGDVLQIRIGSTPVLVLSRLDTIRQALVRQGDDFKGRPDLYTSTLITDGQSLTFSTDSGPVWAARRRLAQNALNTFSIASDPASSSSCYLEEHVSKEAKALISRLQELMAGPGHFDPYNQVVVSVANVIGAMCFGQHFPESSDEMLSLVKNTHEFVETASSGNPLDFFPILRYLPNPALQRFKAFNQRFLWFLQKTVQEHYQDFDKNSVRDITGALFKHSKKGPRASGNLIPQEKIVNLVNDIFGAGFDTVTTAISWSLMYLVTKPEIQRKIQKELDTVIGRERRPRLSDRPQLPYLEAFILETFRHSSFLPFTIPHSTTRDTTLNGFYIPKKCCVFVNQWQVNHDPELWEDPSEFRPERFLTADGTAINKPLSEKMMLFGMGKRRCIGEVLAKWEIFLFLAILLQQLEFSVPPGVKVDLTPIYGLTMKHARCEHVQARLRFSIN
# How it was run: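 20nM CYP1A2, 100uM Luciferin-ME (=Km), 100mM KPO4; cpd 10 min RT; +NADPH regen, 60 min RT; stop/detect 20 min; luminescence. Normalized to furafylline 57 uM = full inhibition.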
# [11] = target: ATP-dependent 6-phosphofructokinase (Trypanosoma brucei brucei) (UniProt O15648); experiment: qHTS Assay to Find Inhibitors of T. brucei phosphofructokinase: hit validation (AID 492961; active means well fitted curve in the direction sought with a large enough effect; an effect the other way counts as inactive or inconclusive)
# Sequence of ATP-dependent 6-phosphofructokinase (Trypanosoma brucei brucei) (O15648 whole entry, looked up): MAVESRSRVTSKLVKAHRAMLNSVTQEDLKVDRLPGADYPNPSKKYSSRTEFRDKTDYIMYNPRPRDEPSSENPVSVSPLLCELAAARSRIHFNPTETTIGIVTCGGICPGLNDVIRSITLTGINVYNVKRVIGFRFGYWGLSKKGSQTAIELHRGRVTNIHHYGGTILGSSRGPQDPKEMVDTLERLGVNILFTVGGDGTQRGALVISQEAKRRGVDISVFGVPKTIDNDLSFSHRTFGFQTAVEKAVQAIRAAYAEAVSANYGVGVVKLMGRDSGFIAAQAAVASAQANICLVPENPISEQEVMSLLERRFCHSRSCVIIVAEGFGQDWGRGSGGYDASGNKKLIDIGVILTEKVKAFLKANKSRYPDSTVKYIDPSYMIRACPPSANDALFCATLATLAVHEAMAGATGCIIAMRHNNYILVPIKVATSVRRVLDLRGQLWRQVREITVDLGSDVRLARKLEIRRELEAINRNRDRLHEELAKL
# How it was run: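 PFK 1.25 nM, F6P 0.5 mM, ATP 0.1 mM, MgCl2 5 mM, 0.1 M TEA pH 8.0, Tween20 0.01%, BSA 0.1%; 45 min RT. ADP-Glo two-step detection, luminescence. qHTS titration; curve fitting with curve-class categorization.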
# [12] = target: Luciferin 4-monooxygenase (Photinus pyralis) (UniProt P08659); experiment: Biochemical firefly luciferase enzyme assay for NPC (AID 624030; active means well fitted curve in the direction sought with a large enough effect; an effect the other way counts as inactive or inconclusive;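 further: purified P. pyralis luciferase at 10 nM with luciferin and ATP substrate; 0% = DMSO and -100% = full luciferase inhibition by PTC124 control; nearly all actives have a fitted effect of over 70% in size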)
# Sequence of Luciferin 4-monooxygenase (Photinus pyralis) (P08659 whole entry, looked up): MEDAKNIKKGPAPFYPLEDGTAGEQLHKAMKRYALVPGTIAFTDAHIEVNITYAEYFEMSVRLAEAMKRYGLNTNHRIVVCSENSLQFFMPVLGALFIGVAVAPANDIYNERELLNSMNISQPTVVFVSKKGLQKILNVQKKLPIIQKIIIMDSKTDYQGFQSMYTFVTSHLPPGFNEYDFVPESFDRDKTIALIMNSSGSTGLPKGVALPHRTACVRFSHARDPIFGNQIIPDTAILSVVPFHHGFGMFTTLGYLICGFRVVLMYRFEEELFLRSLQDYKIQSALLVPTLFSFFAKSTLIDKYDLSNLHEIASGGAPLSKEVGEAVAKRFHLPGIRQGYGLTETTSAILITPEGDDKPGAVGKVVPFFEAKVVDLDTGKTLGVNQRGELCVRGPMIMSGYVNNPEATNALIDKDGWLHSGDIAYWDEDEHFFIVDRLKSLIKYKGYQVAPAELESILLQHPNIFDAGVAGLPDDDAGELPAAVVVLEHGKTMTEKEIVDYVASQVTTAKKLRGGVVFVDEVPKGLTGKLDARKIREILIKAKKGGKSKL
# How it was run: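 Counter-screen for direct inhibition of the luciferase enzyme by approved-drug library compounds, run at 10 nM enzyme in 50 mM Tris acetate (final). Luminescence was read within 5 min of enzyme-buffer addition and normalized to PTC124 versus DMSO (0%).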
# [13] = S16 Schwann cell PMP22 intronic element firefly luciferase assay (AID 624032; active means well fitted curve in the direction sought with a large enough effect; an effect the other way counts as inactive or inconclusive;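 further: plate controls were DMSO for no effect and PTC124 positive control mean for full effect; nearly all actives have a fitted effect of over 30% in size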)
# How it was run: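 Rat S16 Schwann cells stably carrying a PMP22 intronic element-driven Fluc reporter were seeded overnight, then exposed to compounds for 24 h at 37 °C. Luminescence was normalized to PTC124 (positive control) and DMSO (0% activity).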
# [14] = qHTS profiling for inhibitors of Plasmodium falciparum proliferation (AID 504749; active means well fitted curve in the direction sought with a large enough effect; an effect the other way counts as inactive or inconclusive;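 further: 0% = DMSO vehicle and full inhibition = artemisinin control; nearly all actives have a fitted effect of over 60% in size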); details: P. falciparum in erythrocytes, SYBR Green DNA, 72 h; at 12.8 µM (top of the series); parasite line A
# How it was run: (§1)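 Fluorescence of SYBR Green-bound parasite DNA, read at 485/535 nm, served as the growth measure. Infected erythrocytes were cultured with compound 72 h; artemisinin (0.29 uM) and DMSO wells defined the normalization range.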
# C2A = experiment: as above; details: P. falciparum in erythrocytes, SYBR Green DNA, 72 h; series mostly up to 28.7 µM
# How it was run: as §1
# CP192 = experiment: as above; details: P. falciparum in erythrocytes, SYBR Green DNA, 72 h; series mostly up to 28.7 µM
# How it was run: as §1
# CP262 = experiment: as above; details: P. falciparum in erythrocytes, SYBR Green DNA, 72 h; series mostly up to 28.7 µM
# How it was run: as §1
# FAB9 = experiment: as above; details: P. falciparum in erythrocytes, SYBR Green DNA, 72 h; series mostly up to 28.7 µM
# How it was run: as §1
# [15] = target: Cytochrome P450 3A4 (Homo sapiens) (UniProt P08684); experiment: qHTS Assay for Activators of Cytochrome P450 3A4 (AID 885; active means well fitted curve in the direction sought with a large enough effect; an effect the other way counts as inactive or inconclusive; further: nearly all actives have a fitted effect of over 65% in size)
# Sequence of Cytochrome P450 3A4 (Homo sapiens) (P08684 whole entry, looked up): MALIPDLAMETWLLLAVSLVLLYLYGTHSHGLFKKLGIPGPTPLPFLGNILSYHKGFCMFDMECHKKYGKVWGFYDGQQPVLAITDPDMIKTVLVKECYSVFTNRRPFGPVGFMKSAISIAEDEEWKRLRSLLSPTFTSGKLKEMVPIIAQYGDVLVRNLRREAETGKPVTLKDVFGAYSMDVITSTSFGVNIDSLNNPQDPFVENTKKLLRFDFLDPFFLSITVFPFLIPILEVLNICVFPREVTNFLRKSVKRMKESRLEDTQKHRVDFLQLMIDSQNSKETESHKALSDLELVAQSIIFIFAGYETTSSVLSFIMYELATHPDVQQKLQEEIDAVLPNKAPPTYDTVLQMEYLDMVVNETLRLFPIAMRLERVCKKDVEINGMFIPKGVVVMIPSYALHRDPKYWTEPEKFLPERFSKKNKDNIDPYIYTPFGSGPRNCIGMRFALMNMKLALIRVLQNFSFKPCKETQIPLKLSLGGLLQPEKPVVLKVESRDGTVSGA
# How it was run: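 Using 20nM recombinant human CYP3A4 in potassium phosphate (200mM), substrate Luciferin-PPXE at 25uM, luminescent luciferin detection followed a 60-min RT NADPH reaction; data scaled to 57 uM ketoconazole.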
# [16] = measured here: cell count channel max response
# [17] = measured here: lipid channel max response
smiles,measurement,setting,value
Oc1ccc2c3c1O[C@H]1[C@@H](O)CC[C@]4(O)[C@H](C2)N(CC2CCC2)CC[C@@]314,outcome,[1],inactive
same,"activity change, negative = inhibition",[2],-1.63% (inactive)
same,outcome,[3],inactive
same,Potency,[4],> 20.6 µM (inactive)
same,Potency,[5],> 20.6 µM (inactive)
same,outcome,[6],inactive
same,Potency,[7],inactive
same,"activity change, negative = inhibition",[8],-2.99% (inactive)
same,max response,[8]; [16],3.75%
same,max response,[8]; [17],0.408%
same,Potency,[9],inactive
COc1cc(C(=O)OC2C[C@H]3CC[C@@H](C2)N3C)ccc1O (some centres not stated),outcome,[1],inactive
same,Potency,[10],inactive
same,outcome,[3],inactive
same,Potency,[4],> 20.6 µM (inactive)
same,Potency,[5],> 20.6 µM (inactive)
same,Potency,[7],inactive
same,"activity change, negative = inhibition",[8],2.65% (inactive)
same,max response,[8]; [16],-32.4%
same,max response,[8]; [17],-27.3%
CN[C@@H](C)[C@H]1CC[C@@H](N)[C@@H](O[C@@H]2[C@@H](O)[C@@H](O[C@H]3OC[C@@](C)(O)[C@@H](NC)[C@@H]3O)[C@H](N)C[C@@H]2N)O1 (tested in a mixture with another compound),outcome,[1],inactive
same,outcome,[3],inactive
same,outcome,[6],inactive
same,Potency,[7],inactive
same,"activity change, negative = inhibition",[8],-2.96% (inactive)
same,max response,[8]; [16],-4.43%
same,max response,[8]; [17],-11.6%
same,Potency,[11],inactive
same,Potency,[9],inactive
same,Potency,[12],inactive
same,Potency,[13],inactive
same,"activity, negative = inhibition",[14],3.71% (inactive)
same,Potency,C2A,inactive
same,Potency,CP192,inactive
same,Potency,CP262,inactive
same,Potency,FAB9,inactive
CN1CCC2=C[C@H](O)[C@@H]3OC(=O)c4cc5c(cc4[C@H]3[C@H]21)OCO5,outcome,[1],inactive
same,"activity change, negative = inhibition",[2],-12.8% (inactive)
same,outcome,[3],inactive
same,Potency,[4],> 20.6 µM (inactive)
same,Potency,[5],> 20.6 µM (inactive)
same,outcome,[6],inactive
same,Potency,[7],inactive
same,"activity change, negative = inhibition",[8],0.357% (inactive)
same,max response,[8]; [16],-2.84%
same,max response,[8]; [17],-1.93%
same,Potency,[9],inactive
C[C@@]12CC[C@H](O)C[C@@H]1CC[C@H]1[C@H]2CC[C@@]2(C)[C@@H](C3=CC(=O)OC3)CC[C@]12O,Potency,[10],inactive
same,"activity change, negative = inhibition",[2],-74.9% (active)
same,outcome,[3],inactive
same,Potency,[4],> 20.6 µM (inactive)
same,Potency,[5],> 20.6 µM (inactive)
same,outcome,[6],inactive
same,Potency,[15],inactive
same,"activity change, negative = inhibition",[8],-3.39% (inactive)
same,max response,[8]; [16],-2.15%
same,max response,[8]; [17],-7.35%
C=C(C)[C@H]1[C@H]2OC(=O)[C@@H]1[C@]1(O)C[C@H]3O[C@]34C(=O)O[C@H]2[C@@]14C,outcome,[1],inactive
same,"activity change, negative = inhibition",[2],-0.55% (inactive)
same,outcome,[3],inactive
same,Potency,[4],> 20.6 µM (inactive)
same,Potency,[5],> 20.6 µM (inactive)
same,outcome,[6],inactive
same,Potency,[7],inactive
same,"activity change, negative = inhibition",[8],-0.482% (inactive)
same,max response,[8]; [16],-3.6%
same,max response,[8]; [17],-3.43%
same,Potency,[9],inactive
CC[C@H](CO)NC(=O)[C@H]1C=C2c3cccc4[nH]cc(c34)C[C@@H]2N(C)C1,outcome,[1],inactive
same,"activity change, negative = inhibition",[2],-13.5% (inactive)
same,outcome,[3],inactive
same,Potency,[4],> 20.6 µM (inactive)
same,Potency,[5],> 20.6 µM (inactive)
same,outcome,[6],inactive
same,Potency,[7],inactive
same,"activity change, negative = inhibition",[8],0.62% (inactive)
same,max response,[8]; [16],3.2%
same,max response,[8]; [17],2.54%
same,Potency,[9],17.8 µM (active)
C[N+]1(C)CCO[C@](O)(c2ccc(-c3ccc([C@]4(O)C[N+](C)(C)CCO4)cc3)cc2)C1,Potency,[10],inactive
same,"activity change, negative = inhibition",[2],-13.9% (inactive)
same,outcome,[3],inactive
same,Potency,[4],> 20.6 µM (inactive)
same,Potency,[5],> 20.6 µM (inactive)
same,outcome,[6],inactive
same,Potency,[7],inactive
same,"activity change, negative = inhibition",[8],-0.651% (inactive)
same,max response,[8]; [16],6.3%
same,max response,[8]; [17],5.83%
CC(=O)[C@@H]1CC[C@H]2[C@H]3CC[C@H]4C[C@@H](O)CC[C@]4(C)[C@@H]3C(=O)C[C@@]12C,outcome,[1],inactive
same,"activity change, negative = inhibition",[2],-7.61% (inactive)
same,outcome,[3],inactive
same,outcome,[6],inactive
same,Potency,[7],inactive
same,"activity change, negative = inhibition",[8],-4.19% (inactive)
same,max response,[8]; [16],-12.1%
same,max response,[8]; [17],-15.2%

# From PubChem BioAssay (NCATS)
